High-throughput results deposited in PubChem by several laboratories.
Sampled rows, rich in hits. Any-hit rate of the full collection: about 5.2%.
CR mimetic SO = lowers age-related superoxide in aged yeast cells | S. cerevisiae aged cells, superoxide DHE fluorescence; hits give low values | superoxide response (% of plate mean), % at 10 µM | 330,000 tested, 0.18% active;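 active = superoxide response under a set limit, about three screen SD below normal, cut at about 65% in these data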;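 also: yeast aged for seven days with compound at 30 °C before DHE staining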
A3G deaminase = APOBEC3G (human) deaminase inhibition | 330,000 tested, 0.28% active | Q9HC16 | inhibition, % at 20 µM | recombinant A3G, ssDNA deamination FAM/TAMRA fluorescence;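 active = inhibition of at least 40% at 20 µM, with no more than 30% in the related APOBEC3A deaminase screen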
PfM18AAP inh = PfM18AAP enzyme inhibition; recombinant PfM18AAP, H-Glu-NHMec fluorogenic cleavage; inhibition, % at 7.35 µM; 290,000 tested, 1.2% active; AID 1822;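 active = inhibition above the campaign mean inhibition over all tested compounds plus 3 SD, cut at about 28% in these data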
NRP1-CendR mod = alters CendR peptide binding to human NRP-1; inhibition, % at 25 µM; 360,000 tested, 0.85% active; O14786; FAM-RPARPAR peptide binding to NRP-1, fluorescence polarization;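 active = inhibition or corrected inhibition above about 18%, plus a signal ratio from 0.5 to 1.5, limit read from the data, passing the limit was not always enough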
Target sequence (O14786 whole entry, looked up): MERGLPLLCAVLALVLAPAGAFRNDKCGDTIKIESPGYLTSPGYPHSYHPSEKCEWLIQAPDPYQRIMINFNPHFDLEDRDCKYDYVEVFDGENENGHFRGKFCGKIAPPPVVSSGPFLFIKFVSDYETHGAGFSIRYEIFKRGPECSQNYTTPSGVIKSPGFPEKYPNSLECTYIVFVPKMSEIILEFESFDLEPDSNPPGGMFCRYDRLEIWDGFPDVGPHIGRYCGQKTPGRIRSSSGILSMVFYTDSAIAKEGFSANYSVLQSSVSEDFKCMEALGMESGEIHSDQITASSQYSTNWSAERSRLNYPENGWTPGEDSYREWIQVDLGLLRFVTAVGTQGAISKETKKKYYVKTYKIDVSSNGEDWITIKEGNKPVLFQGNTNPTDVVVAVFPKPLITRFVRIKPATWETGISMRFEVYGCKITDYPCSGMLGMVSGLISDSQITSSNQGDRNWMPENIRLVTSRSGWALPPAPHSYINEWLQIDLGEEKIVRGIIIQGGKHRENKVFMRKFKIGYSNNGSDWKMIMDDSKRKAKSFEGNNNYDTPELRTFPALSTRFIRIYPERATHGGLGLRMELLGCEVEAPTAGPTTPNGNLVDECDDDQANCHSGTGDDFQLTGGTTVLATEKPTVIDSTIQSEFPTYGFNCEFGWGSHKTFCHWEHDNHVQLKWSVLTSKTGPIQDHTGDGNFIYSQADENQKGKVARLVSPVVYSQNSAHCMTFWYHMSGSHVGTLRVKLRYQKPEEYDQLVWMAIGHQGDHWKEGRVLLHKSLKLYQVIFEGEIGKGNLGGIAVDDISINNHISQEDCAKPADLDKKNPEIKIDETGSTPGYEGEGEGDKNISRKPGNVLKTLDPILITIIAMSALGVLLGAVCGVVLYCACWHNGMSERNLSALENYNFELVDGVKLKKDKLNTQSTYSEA
APOBEC3A inh = blocks human APOBEC3A ssDNA deamination; P31941; recombinant A3A, FAM/TAMRA ssDNA deamination fluorescence; inhibition, % at 20 µM; 330,000 tested, 0.41% active;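 active = at least 40% inhibition at 20 µM here, with at most 30% in a related deaminase screen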
ALR inh = blocks human ALR sulfhydryl oxidase activity; P55789; purified ALR, DTT oxidation, H2O2 HRP-luminol luminescence; inhibition, % (no concentration beside the values); 290,000 tested, 3.8% active; AID 485317;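 active = mean replicate inhibition above about 79%, with every replicate also reaching it, limit read from the data; inconclusive = only one of the two criteria met; inactive = mean below limit and not every replicate reaching it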
Hits are given with their value; i = inactive; ? = inconclusive; nt = no result shown.

SMILES	CR mimetic SO	A3G deaminase	PfM18AAP inh	NRP1-CendR mod	APOBEC3A inh	ALR inh
COC(=O)c1c(NC(=O)/C=C/C(=O)O)sc(C)c1-c1ccc(C)cc1	i	i	i	i	i	98
O=C(c1ccccc1)c1coc2c1C(=O)c1ccccc1C2=O	i	i	i	i	i	i
CCc1[nH]nc(C(=O)N2CCCC(Nc3ccc(C(C)C)cc3)C2)c1C (stereo not drawn)	i	i	i	i	i	95.0
COc1ccccc1Nc1nc2cc(C)ccc2cc1C#N	i	i	i	i	i	i
COc1ccc(N(C(=O)CNC(=O)c2ccco2)C(C(=O)NCC2CCCO2)c2ccccc2)c(OC)c1 (stereo not drawn)	i	i	i	i	i	i
CCOc1cc(/C=C2/NC(=O)N(Cc3ccccc3F)C2=O)ccc1O	i	i	i	i	i	i
Cc1ccc(-n2c(Cc3noc4ccccc34)n[nH]c2=S)cc1	i	i	i	i	i	i
COC(C[C@H](O)[C@@H](C)[C@@H](O)COCc1ccccc1)OC	nt	i	nt	i	i	nt
Nc1c(N2CCCCC2)c2ccccc2oc1=O	i	i	i	i	i	i
COCCNC(=O)/C(C#N)=C/c1ccc(O)cc1	i	i	i	i	i	87
NC(=O)c1ccccc1Br	i	i	i	i	i	i
Cc1noc(C)c1S(=O)(=O)Nc1ccc2c(c1)C(=O)N([C@H](C)CO)C[C@H](C)[C@H](CN(C)S(=O)(=O)c1ccc(Cl)cc1)OCCCC[C@@H](C)O2	nt	nt	nt	i	nt	nt
CC(=NNC(=S)N1CCCCC1)c1cccc(C)n1	nt	nt	nt	i	nt	nt
CCOC(=O)Nc1ccc2c(c1)N(CCCN(C)C)c1ccccc1CC2	i	i	i	i	i	98.8
CCC(Sc1nc2ccccc2s1)C(=O)Nc1nnc(C)s1 (stereo not drawn)	i	i	i	i	i	98
CN1CCN(C(=O)CCNC(=O)Cn2ccc3ccccc3c2=O)CC1	i	i	i	i	i	i
Cc1c(-c2cc(C(=O)O)c3ccccc3n2)cnn1C	i	i	i	i	i	nt
O=S(=O)(c1cccc(-c2nnc(SCc3nc4ccccc4s3)o2)c1)N1CCOCC1	i	i	i	i	i	98
O=C(NCc1ccccn1)c1ccc2c(c1)N(Cc1ccccc1)CCS2	i	i	i	i	i	98
CC(Sc1ccc(Cl)cc1)C(=O)N(C)CC(=O)Nc1ccc(N2CCOCC2)cc1 (stereo not drawn)	i	i	nt	i	i	92
O=C(NC1CCCCC1)c1ccc(-c2cccc([N+](=O)[O-])c2)o1	i	i	i	i	i	94
CCOc1ccc(/C=N/n2c(-c3ccccc3)n[nH]c2=S)cc1	i	i	i	i	i	i
COc1cccc(/C=N/n2c(C3CCCCC3)n[nH]c2=S)c1OC	i	i	i	i	i	i
COc1cc(NC(C)CCCNC(C)C)c2ncccc2c1OC (stereo not drawn)	nt	nt	nt	24.0	nt	nt
O=C(OCc1cc2ccccc2[nH]c1=O)c1ccncc1	i	i	i	32	i	i
SMILES	CR mimetic SO	A3G deaminase	PfM18AAP inh	NRP1-CendR mod	APOBEC3A inh	ALR inh
CCc1nc2n[nH]c(N)c2c2c1CSC(C)(C)C2	i	i	i	i	i	86.7
Cc1ccc(NC(=O)c2ccc3c(SCC(=O)O)c4c(nc3c2)CCCC4)c(Br)c1	i	i	i	i	i	90.2
Cc1cc(=O)oc2cc(OCCSCCN3CCCC3)ccc12	i	i	i	i	i	98
C[n+]1ccc(/C=N/Nc2nc(Cl)c(C#N)c(Cl)c2Cl)cc1	i	i	i	i	i	82.2
O=S1(=O)CCOCCCN1Cc1ccc(Cl)cc1	i	i	i	24.5	i	i
CC1CCN(CC(=O)N2CC(=O)Nc3ccccc32)CC1	i	i	i	i	i	i
Clc1c(CSc2nc3ccccc3o2)nc2ccccn12	i	i	i	i	i	98.4
CCc1nnc(NS(=O)(=O)c2ccc(NC(=O)c3cccc([N+](=O)[O-])c3)cc2)s1	i	i	i	i	i	i
CCOC(=O)Cc1nn2c(=O)cc(C)nc2s1	i	i	i	i	i	93.2
CCC(Sc1nc2ccc(N)cc2s1)C(=O)Nc1nccs1 (stereo not drawn)	i	i	i	i	i	99
Nc1ccc(C#Cc2c(-c3ccsc3)oc3ccc(N4CCOCC4)cc23)cc1	i	i	nt	26	i	i
Cc1noc(NS(=O)(=O)c2ccc(NC(=O)/C=C/c3ccc(Br)cc3)cc2)c1C	i	i	i	i	i	91.3
